Test results taken from PubChem BioAssay (NCI).
About 83,000 compounds went through this panel and 20% of them were active in at least one assay; those are over-represented in the sample as a whole.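 Values shown are percent growth following 48 h exposure of cells in 96-well plates to a single concentration of compound; below 10 was considered active.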 Unmarked numbers belong to inactive results. Calls of active or inactive are those of the source.

Each compound was assayed on HOP-62 NSCLC (assay: NCI-60 one-dose screen, 48 h (100 = growth as untreated, 0 = no growth, -100 = all killed)). Details: 10 µM unless noted.
Description: Growth inhibition of the HOP-62 human Non-Small Cell Lung tumor cell line is measured as a screen for anti-cancer activity. Cells are grown in 96 well plates and exposed to the test compound for 48 hours. Compounds are tested at a single concentration, which is 10^-5 M for most compounds. The reported endpoint is percent growth (GI% or GIPRCNT), where numbers from 0 - 100% represent growth inhibition, and numbers from -100% - 0 represent cell death. For example, a value of 40 represents 60% growth inhibition. A value of 0 means no net growth occurred over the course of the experiment. A value of -40 indicates 40% of cells at the beginning of the experiment died by the end of the experiment. A value of -100 means all cells are dead at the end of the experiment.
NCI-60 Human Tumor Cell Lines Screen was performed using the standard one-dose NCI protocol, which is described in more detail at https://dtp.cancer.gov/discovery_development/nci-60/default.htm.
Compounds with GIPRCNT values below 10 were considered active. Activity score was based on GIPRCNT using the following formula: […]
Score is 0 for GIPRCNT values of 100 or above, 50 for GIPRCNT values of 0, and 100 for GIPRCNT values of -100.
For `Cc1cc(C)cc(NC2=C(Cl)C(=O)c3nc(C)ccc3C2=O)c1`, the growth was 101%.
`CN1CCN(c2ccc(Nc3nc(NCCCNS(=O)(=O)c4cccc(F)c4)c4sccc4n3)cc2)CC1` gave a growth of 96.6%.
`C#CCOc1ccccc1C(OC(=O)c1ccccc1)C(=O)NC(C)(C)C(C)(C)C` (stereo not given) was tested, and the growth was 88.4%.
Work on `COC(=O)c1cccc(NC2=C(Cl)C(=O)C(C)=C(C)C2=O)c1` yielded a growth of 94.8%.
With `COC(=O)c1ccc(NC2=C(Cl)C(=O)c3nc(C)ccc3C2=O)cc1` the growth was 96.8%.
Compound `C/C(=N\NC(N)=S)c1nnn(-c2ccc([N+](=O)[O-])cc2)c1C` has a growth of 99.4%.
`NS(=O)(=O)c1ccc(Nc2nc(N/N=C/C=C/c3ccccc3)nc(Nc3ccccc3)n2)cc1` was tested, and the growth was 56.2%.
`Cc1ccc2c(n1)C(=O)C(Cl)=C(Nc1cccc(C)c1C)C2=O` was tested, and the growth was -0.0437% (active).
`CCC1=Cc2c(OC)cccc2OC12C=Cc1c(OC)cccc1O2` (stereo not given) was tested, and the growth was 43.2%.
`Cc1cc(NS(=O)(=O)c2ccc(NC(=O)CSc3nc4ccccc4c(=O)n3-c3ccccc3)cc2)no1` showed a growth of 98.5%.
Compound `O=C(CSc1nc2ccccc2c(=O)n1-c1ccc(Cl)cc1)N/N=C/c1ccc(Oc2ccc(Cl)cc2)cc1` has a growth of 32.6%.
Compound `O=C1[C@@H]2Cc3c([nH]c4ccccc34)[C@H](c3ccc(Br)cc3)N2C(=O)CN1C1CCN(Cc2c(Cl)cccc2Cl)CC1` has a growth of 91.9%.
Compound `O=C1C(SCc2ccccc2)=C(Cl)CN1c1ccccc1` has a growth of 104%.
In the case of `C=C(C)[C@@H]1CC[C@]2(COP(=O)(OCC)OCC)CC[C@]3(C)[C@H](CC[C@@H]4[C@@]5(C)CC[C@H](OP(=O)(OCC)OCC)C(C)(C)[C@@H]5CC[C@]43C)[C@@H]12`, the growth is reported as 63.5%.
For `CN1CCN(Cc2ccc(NC(=O)c3cncc(C#Cc4cnc5ccc(OC6CCOCC6)nn45)c3)cc2C(F)(F)F)CC1`, the growth was -77.4% (active).
Work on `CCCCSC1=C(Cl)CN(c2ccc(Cl)cc2)C1=O` yielded a growth of 106%.
Work on `Cc1[nH]c(C(=O)Nc2ccccc2OCc2cccc(C(=O)NCCN)c2)cc1Cl` yielded a growth of 103%.
In the case of `C#CCOc1ccc(/C=N/Nc2nc(-c3ccc(OC)cc3)cs2)cc1`, the growth is reported as 97.6%.
For `NC1CC2(CCN(c3cnc(C(=O)Nc4cc(F)cc5cccnc45)cn3)CC2)C1`, the growth was 96%.
For `COC(=O)CCCNCCCn1ccc2cc(NCc3cccc(-c4ccccc4)c3C)ccc21`, the growth was 81.9%.
In the case of `COc1cc(C(=O)c2cc(C(C)=O)c3ccc(C)cn23)cc(OC)c1OC`, the growth is reported as 52.4%.
In the case of `COc1ccc(-c2nc(C#N)c(N3CCC(S(=O)(=O)N4CCOCC4)CC3)o2)cc1`, the growth is reported as 99.2%.
Work on `CCCc1cc2cc(-n3nc(CC)c4c3CC(C)(C)CC4=O)cc(NC3CCC(O)CC3)c2c(=O)[nH]1` (stereo not given) yielded a growth of 15.4%.
For `COc1ccc2[nH]cc(-c3nn4cc(-c5ccncc5)nc4s3)c2c1`, the growth was 69.9%.
With `CN1CCN(c2ccc(Nc3nc(NCCNS(=O)(=O)c4ccc5ccccc5c4)c4sccc4n3)cc2)CC1` the growth was 97.5%.
For `CCOC(=O)c1cnc2c(-c3ccc(Cl)c(Cl)c3)cnn2c1`, the growth was 69.1%.
For `CC1(C)CC[C@]2(C(=O)O)CC[C@]3(C)C(=CC[C@@H]4[C@@]5(C)CC[C@H](NOCCCN)C(C)(C)[C@@H]5CC[C@]43C)[C@@H]2C1`, the growth was 102%.
Work on `CC(Nc1ncnc2ccc(-c3cnc4cnccn34)cc12)c1ccccc1` (stereo not given) yielded a growth of 68.8%.
With `C#Cc1cc(OC)c(C(=O)Nc2ccc(F)cc2C(=O)Nc2cccc(S(=O)(=O)C(F)(F)F)c2)cn1` the growth was 16.3%.
`NS(=O)(=O)c1ccc(Nc2nc(Nc3ccccc3)nc(N3N=C(c4ccc(Cl)cc4)CC3c3ccc(Cl)cc3)n2)cc1` (stereo not given) showed a growth of 75.8%.
Compound `Cc1cccc(N2CCN(C3=C(Cl)C(=O)c4ncccc4C3=O)CC2)c1` has a growth of 83.3%.
In the case of `COc1ccc2c(c1)C=CC1(O2)Oc2ccc(OC)cc2C=C1C` (stereo not given), the growth is reported as 51%.
`CCOC(=O)c1c(NC(=O)c2cccc(C(F)(F)F)c2)sc2c1CCC(=O)C2` showed a growth of 31.8%.
For `Cn1cc(-c2nnc(N)nc2-c2c[nH]c3ccc(F)cc23)c2cc(Br)ccc21`, the growth was 30.9%.
With `COc1ccc(C(=O)c2c(N)c(C#N)cn2-c2ccc(Cl)cc2Cl)cc1` the growth was 99.7%.
`COc1cccc(N2CCN(C3=C(Cl)C(=O)c4ncccc4C3=O)CC2)c1` showed a growth of 83.5%.
In the case of `Cc1ccc2c(n1)C(=O)C(Cl)=C(Nc1cc(C(F)(F)F)cc(C(F)(F)F)c1)C2=O`, the growth is reported as 118%.
`COc1ccc2[nH]cc(-c3nc(N)nnc3-c3cn(C)c4ccc(Br)cc34)c2c1` gave a growth of 38.9%.
Compound `CC(=O)Nc1nc(C)c(-c2csc(Nc3ccccc3)n2)s1` has a growth of 42.8%.
`CC(Nc1c(C#N)cnc2ccc(-c3cncc(O)c3)cc12)c1ccccc1` (stereo not given) was tested, and the growth was 5.27% (active).
